# Assay outcomes as filed in PubChem.
# HSF1 activator: increases HSF-1 driven luciferase reporter signal. AID 504408. NIH3T3-HGL HSF-1 luciferase reporter, MG132, 8 h; 100% = twice DMSO control signal. activation, % at 9 µM. 1.7% of 300,000 active;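 active = mean replicate activation of at least 50% with a set share of replicates each reaching 50%; inconclusive = only one of those two conditions met; inactive = mean below 50% and too few replicates reaching it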;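 also: 0% = median of the neutral control wells and 100% = twice that signal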
# MITF TRPM1 HTS: activators of MITF-driven TRPM1 promoter activity in SK-MEL-5 cells; SK-MEL-5 TRPM1-promoter luciferase, 24 h; % of positive control, neutral wells = 0; activation, % at 12.5 µM; 0.75% of 300,000 active;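 active = mean activation of at least 80% with every replicate also reaching 80%; inconclusive = mean reaches 80% but some replicate falls short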;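 also: 0% = neutral control wells and 100% = parthenolide positive control wells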
# esBAF inh: blocks esBAF chromatin remodeling in mouse ES cells; Bmi1-luciferase knock-in reporter, 24 h; 100% = twice the neutral-well signal; reporter increase, % at 12.5 µM; 2% of 350,000 active; in the data active = activation above about 40%; inconclusive = no clear call, values can overlap the other calls;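 also: 0% = median of the plate's neutral control wells and 100% = double that signal; a rise in the Bmi1 reporter signal indicates esBAF inhibition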
# Wnt act: Wnt/beta-catenin pathway activation; AID 743398; 1.2% of 300,000 active; Wnt/beta-catenin reporter cell assay, activator, plate reader; activation, % at 9.35 µM; in the data active = activation above about 30%, passing the limit was not always enough; inconclusive = no clear call, values can overlap the other calls;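 also: 0% = neutral control wells and 100% = positive control wells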
# HSF1 inhib: HSF1 inhibition; NIH3T3-HGL HSE-luciferase, MG132-induced, luminescence 8 h; hits give low values; activity change, negative = inhibition, % at 7.5 µM (by protocol); 0.77% of 300,000 active;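 active = more than half of replicate wells show activity change below -50%, luminescence cut by over half; inconclusive = some wells, but at most half, below -50%; inactive = no replicate well below -50%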;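 also: luciferase reports HSF-1 transcriptional activity via heat shock element; 0% = median of DMSO wells and -100% = zero luminescence signal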
# * marks the source's active call; other numbers are inactive results; ? = inconclusive; nt = no result shown. Sampled rows, rich in hits. Any-hit rate of the full collection: about 3.9%.
SMILES,HSF1 activator,MITF TRPM1 HTS,esBAF inh,Wnt act,HSF1 inhib
C=CCSc1nncn1/N=C/c1ccc(OC)cc1,35.6,92.0*,nt,26.9,15.4
CN(C)S(=O)(=O)c1cccc(COc2cccnc2[N+](=O)[O-])c1,-7.8,2.9,-2.8,-2.2,-6.8
C[C@@H]1CN([C@H](C)CO)C(=O)c2cc(C#Cc3ccc(F)cc3)cnc2O[C@@H]1CN(C)C,nt,nt,-3.4,nt,nt
CCOC(=O)c1sc(NC(=O)c2ccc(Cl)s2)cc1C,41.6,63.0,61.5*,24.5,27.2
O=C(CSc1nc2ccccc2s1)N/N=C/c1ccccc1C(=O)O,-61.6,10.4,-2.2,-2.2,-63.0*
C/C(Cn1cnc([N+](=O)[O-])n1)=N\NC(=O)c1ccccc1,3.6,nt,44.0*,9.6,3.4
C[C@H]1CN([C@@H](C)CO)C(=O)c2cccc(NS(=O)(=O)c3ccc(Cl)cc3)c2O[C@H]1CN(C)S(=O)(=O)c1ccc(F)cc1,nt,nt,-5.6,nt,nt
Cc1cccc(NC(=O)COc2ccc3oc4c(c3c2)CCCC4)n1,15.8,18.8,16.9,1.6,11.6
Cc1cc(C)c2c(N)c(C(=O)N/N=C/c3cccs3)sc2n1,18.1,nt,nt,44.6*,-7.0
COc1ccc(S(=O)(=O)N(C)C[C@H]2Oc3cc(C#CC4CC4)ccc3S(=O)(=O)N([C@H](C)CO)C[C@@H]2C)cc1,nt,nt,5.1,nt,nt
Cc1ccc(C2NC(=O)c3c(sc(C)c3C)N2)c(O)c1 (centres undefined),nt,24.7,98.1*,8.3,nt
Cc1cccc(C(=O)Nc2cccc(C(=O)N3CCOCC3)c2)c1,-42.3,1.3,11.5,nt,-35.9
COc1cccc(OCCSc2nc(N)cc(N)n2)c1,19.7,nt,54.5*,nt,11.5
CC1CCN(c2ccc(-c3cccs3)nn2)CC1,-72.1,-76.9,-80.7,-3.7,-67.1*
Nc1ccc2c(c1)Cc1c(F)cccc1-2,nt,65.3,57.2*,nt,nt
O=C(O)c1cccc(CN2C(=O)SC(Nc3cccc4ccccc34)C2=O)c1 (centres undefined),-2.5,-8.8,-2.9,40.2*,-5.1
Cc1ccc(-c2ccc3c(c2)O[C@@H](CN(C)Cc2ccccn2)[C@@H](C)CN([C@H](C)CO)S3(=O)=O)cc1,nt,nt,-0.8,nt,nt
CC(=O)Nc1ccc(-c2csc(Nc3ccc(Cl)cn3)n2)cc1,-2.3,4.4,nt,6.2,6.4
CN(C)S(=O)(=O)c1cccc(NC(=O)c2ccc3c(c2)S(=O)(=O)N=C2CCCCCN23)c1,-3.6,-7.3,3.7,-2.7,-5.9
CSc1ccc(C2NC(=O)c3ccccc3N2)cc1 (centres undefined),68.6*,nt,64.9*,23.1,45.5
CC(C)NC(=O)N1[C@@H](CO)[C@H](c2ccccc2)[C@@H]1CN(C)C(=O)c1ccncc1,nt,nt,4.7,nt,nt
COc1ccc(S(=O)(=O)N/N=C\c2ccc3c(c2)OCO3)c(OC)c1,-12.4,-3.8,nt,-9.2,-10.8
Cc1ccc([N+](=O)[O-])cc1NC(=O)CSc1n[nH]c(-c2cccnc2)n1,-89.9,-12.3,-6.1,-3.8,-87.1*
O=C(NCCOc1ccccc1)c1cc2ccccc2o1,26.2,102.4*,13.3,14.9,32.2
COC(=O)C[C@H]1CC[C@@H]2[C@H](COc3ccc(NC(=O)Cc4cccs4)cc3C(=O)N2C)O1,nt,nt,-1.6,nt,nt
SMILES,HSF1 activator,MITF TRPM1 HTS,esBAF inh,Wnt act,HSF1 inhib
Cc1ccc(C(=O)COC(=O)c2cc(=O)[nH]c3ccccc23)cc1C,46.3,50.4,88.2*,7.2,8.5
CC(C)(C)c1ccc2c(c1)OC(C(=O)N/N=C\c1ccncc1)CO2 (centres undefined),-2.3,8.3,-1.6,-4.6,2.5
CO[C@H]1CN(C)C(=O)c2cc(NC(=O)Nc3cccc(F)c3)ccc2OC[C@H](C)N(C(=O)Nc2c(C)noc2C)C[C@H]1C,nt,nt,2.2,nt,nt
O=C(C[C@@H]1CC[C@H]2[C@@H](COC[C@@H](O)CN2C(=O)Nc2cc(Cl)cc(Cl)c2)O1)NCC1CCCCC1,nt,nt,0.3,nt,nt
CCNC(=O)[C@H]1[C@H](CO)[C@H]2Cn3c(ccc(-c4cccc(F)c4)c3=O)[C@H]2N1C(=O)Cc1cccnc1,nt,nt,-4.0,nt,nt
Fc1ccccc1N1CCN(c2cnc3ccccc3n2)CC1,62.4*,54.2,-6.6,nt,35.9
O=C(C[C@H]1CC[C@@H]2[C@H](COC[C@@H](O)CN2C(=O)Nc2ccc(Cl)cc2)O1)NCC1CC1,nt,nt,19.5,nt,nt
Nc1nc(C(=O)N2CCOCC2)nn1S(=O)(=O)c1ccc(Cl)cc1,14.9,10.1,1.0,-6.3,-1.4
COc1ccc(CN2[C@H](CO)[C@H]3c4ccccc4N(C(=O)CC(F)(F)F)C[C@H]32)cc1,nt,nt,-1.1,nt,nt
COC(=O)C[C@H]1C[C@@H]2c3cc(NC(=O)Nc4ccc(F)cc4)ccc3O[C@@H]2[C@H](CO)O1,nt,nt,2.8,nt,nt
Oc1cccc(-c2nc3ccccc3s2)c1,38.2,16.0,-25.2,22.3,26.1
O=C(Nc1ccc([N+](=O)[O-])cc1)N1CCc2ccccc2C1,9.8,20.2,50.8*,13.2,19.8
Cc1ccc(NC(=O)c2cc(-c3ccc4c(c3)OCO4)on2)cc1C,1.2,29.4,6.2,3.0,9.9
CC1(C)CC(=O)C(/C=N/c2ccccn2)=C(O)C1,9.1,-1.2,-5.9,nt,-1.5
Cc1ccc2nc(COc3ccc(Cl)cc3)cc(=O)n2c1,65.6*,68.0,nt,13.3,44.7
CCc1cccc(OCC(=O)Nc2ccc(S(=O)(=O)Nc3onc(C)c3C)cc2)c1,-82.4,4.3,-0.8,-4.7,-78.7*
O=C(CSC(=S)N1CCCC1)c1ccccc1,55.0*,50.5,-10.4,45.4*,23.8
C[C@@H]1CCCCO[C@H](CN(C)Cc2ccccc2)[C@H](C)CN([C@@H](C)CO)C(=O)c2cc(NS(=O)(=O)c3cn(C)cn3)ccc2O1,nt,nt,-4.5,nt,nt
Cc1ccc(/C=C/C(=O)N2CCc3ccccc3C2)cc1,17.4,21.2,48.4*,-3.0,22.0
CC(C)(C)c1nnc(NC(=O)Nc2ccc(Cl)cc2)s1,24.0,38.2,nt,2.2,0.9
O=C(CNc1ccccc1)N/N=C/c1ccc2c(c1)OCO2,2.6,3.7,11.3,13.7,0.3
CCN(CC)C(=O)Cn1nc(-c2ccncc2)nc1SCC(=O)Nc1ccc(OC)cc1,58.1*,-12.5,2.8,-3.5,24.2
CCCN1C[C@@H](C)[C@H](OC)CN(C)C(=O)c2cc(NC(=O)c3ccc(F)cc3)ccc2OC[C@H]1C,nt,nt,5.9,nt,nt
CCSc1ncccc1C(=O)N[C@@H](CCSC)C(=O)OC,-2.6,nt,nt,45.3*,-9.5
Cc1ccc2c(c1)N=C(c1ccc(Cl)cc1)CO2,23.2,71.5,49.2*,10.8,11.6
SMILES,HSF1 activator,MITF TRPM1 HTS,esBAF inh,Wnt act,HSF1 inhib
COC(=O)c1ccc(N2C(=O)CC(N3CCOCC3)C2=O)cc1 (centres undefined),-5.3,12.0,-6.2,nt,-4.0
Cc1nc(NC(=O)Nc2ccc(Cl)cc2)sc1C,32.6,78.1,58.3*,14.8,27.0
c1ccc(-n2cnc3cc(NCc4cccs4)ccc32)cc1,-68.8,3.0,-15.6,nt,-66.6*
COc1ccc(NC(=O)c2cccnc2Nc2ccc(OC)cc2)cc1,-5.2,4.4,7.6,nt,-3.4
CC1CCCC(C)N1C(=O)CSc1nnc(-c2cccs2)o1 (centres undefined),5.0,54.5,45.8*,nt,-0.1
CCCNCC1COc2ccccc2O1 (centres undefined),4.7,nt,nt,nt,-0.6
